Results: PubChem BioAssay (Tox21)
Several values for one entry are separate records, joined by “and”; a condition that tells them apart may be missing. Equal values may be shown once. Inconclusive results are not listed. Activity calls are given as the source filed them. Unless noted, the call rests on the fitted dose curve; in most records, active means well fitted curve in the direction sought with a large enough effect in the repeat runs; inconclusive means weak or mixed curves; inactive means no such curve, though single readings can be large; an effect the other way counts as inactive or inconclusive.

What was measured:
[1] = qHTS assay for small molecules that induce genotoxicity in human embryonic kidney cells expressing luciferase-tagged ATAD5 (AID 651632); further: on the % scale 0 is the no-effect control and ±100 the full control effect; nearly all actives have a fitted effect of over 15% in size
Method in brief: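 ATAD5-luc HEK293T, 2,000 cells/well; cpd or DMSO pin-transferred; 16 hr, 37C/5% CO2; Amplite 30 min RT; luminescence.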

[2] = qHTS assay for small molecule agonists of the p53 signaling pathway - cell viability (AID 651633; calls by dose curve; further: nearly all actives have a fitted effect of over 30% in size; further: potency means the concentration at half of the fitted maximal effect)
Method in brief: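 p53RE-bla cells were treated with compound for 16 hours at 37 C. Cytotoxicity was then measured as CellTiter-Glo luminescence after 30 min at room temperature.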

[3] = qHTS assay for small molecules that induce genotoxicity in human embryonic kidney cells expressing luciferase-tagged ATAD5 - cell viability (AID 651634; calls by dose curve; further: nearly all actives have a fitted effect of over 25% in size; further: potency means the concentration at half of the fitted maximal effect)
Method in brief: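 Fluorescence from CellTiter-Fluor, reporting protease activity within live cells, served as the viability read-out. HEK293T cells carrying luciferase-tagged ATAD5 had been treated with compound for 15.5 hr at 37C.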

[4] = qHTS assay for small molecule disruptors of the mitochondrial membrane potential - cell viability (AID 720634; calls by dose curve; further: nearly all actives have a fitted effect of over 20% in size; further: potency means the concentration at half of the fitted maximal effect)
Method in brief: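 Cells: HepG2, 2,000/well, attached overnight. Compound 1 hr, 37 C/5% CO2. +m-MPI dye, +CellTiter-Glo 30 min RT. Readout: luminescence (ATP).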

[5] = qHTS assay to test for compound auto fluorescence at 590 nm (red) in HepG2 cells (AID 720674); further: on the % scale 0 is the no-effect control and ±100 the full control effect
Method in brief: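 Seeding: 2,000 HepG2 cells/well, MEM/10% FBS, overnight 37 C. Dosing: compound vs DMSO. Incubation: 1 hr, 37 C, 5% CO2. Read: fluorescence 540 ex/590 em, Rose Bengal sodium as red reference.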

[6] = qHTS assay to test for compound auto fluorescence at 535 nm (green) in HepG2 cells (AID 720675); further: on the % scale 0 is the no-effect control and ±100 the full control effect
[7] = qHTS assay to test for compound auto fluorescence at 460 nm (blue) in HEK293 cells (AID 720678); further: on the % scale 0 is the no-effect control and ±100 the full control effect
Method in brief: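 Auto fluorescence in the blue band was quantified as triamterene equivalency. HEK293 cells were seeded at 2,000/well, dosed after a 4-5 hr attachment, and kept overnight at 37C before the 405/460 nm reading.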

[8] = qHTS assay to test for compound auto fluorescence at 590 nm (red) in HEK293 cells (AID 720679); further: on the % scale 0 is the no-effect control and ±100 the full control effect
Method in brief: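 Autofluorescence equivalency to Rose Bengal sodium, 540/590nm, in HEK293 cells exposed overnight to 23 nL compound per well.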

[9] = qHTS assay to test for compound auto fluorescence at 535 nm (green) in HEK293 cells (AID 720680); further: on the % scale 0 is the no-effect control and ±100 the full control effect
[10] = qHTS assay to test for compound auto fluorescence at 460 nm (blue) in HEK293 cell free culture (AID 720681); further: on the % scale 0 is the no-effect control and ±100 the full control effect
Method in brief: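 Compounds were added to cell-free DMEM with 10% FBS and fluorescence read directly. The blue channel used 405 nm excitation and 460 nm emission, with triamterene as the reference fluorophore.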

[11] = qHTS assay to test for compound auto fluorescence at 535 nm (green) in HEK293 cell free culture (AID 720682); further: on the % scale 0 is the no-effect control and ±100 the full control effect
Method in brief: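 Cell-free medium (DMEM, 10% FBS) receives compound or DMSO by pintool. Plate read directly at Ex 485/Em 535 nm. Signal converted to fluorescein equivalency.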

[12] = qHTS assay to test for compound auto fluorescence at 590 nm (red) in HEK293 cell free culture (AID 720683); further: on the % scale 0 is the no-effect control and ±100 the full control effect
Method in brief: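 Cell-free wells of DMEM with 10% FBS received compound, and intrinsic fluorescence was read at excitation/emission 540/590 nm. Values expressed as equivalence to Rose Bengal sodium.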

[13] = qHTS assay to test for compound auto fluorescence at 590 nm (red) in HepG2 cell free culture (AID 720684); further: on the % scale 0 is the no-effect control and ±100 the full control effect
Method in brief: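 Compound was pinned into wells holding MEM with 10% FBS and no cells, and red fluorescence was read at Ex/Em 540/590 nm. Signal is expressed as auto fluorescence equivalency relative to Rose Bengal sodium.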

[14] = qHTS assay to test for compound auto fluorescence at 535 nm (green) in HepG2 cell free culture (AID 720686); further: on the % scale 0 is the no-effect control and ±100 the full control effect
[15] = qHTS assay to test for compound auto fluorescence at 460 nm (blue) in HepG2 cells (AID 720687); further: on the % scale 0 is the no-effect control and ±100 the full control effect
Method in brief: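 HepG2 cells in MEM with 10% FBS, attached overnight at 37 C, were exposed to compound or DMSO for 1 hr at 37 C, 5% CO2. Blue fluorescence was read at 405/460 nm, with triamterene as reference fluorophore.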

[16] = target: Glucocorticoid receptor (Homo sapiens) (UniProt P04150); test: qHTS assay to identify small molecule agonists of the glucocorticoid receptor (GR) signaling pathway (AID 720691; active means well fitted activation curve with a large enough effect in the signal ratio in the repeat runs, not every such curve was filed as active; the % refers to the signal ratio; further: potency means the concentration at half of the fitted maximal effect); conditions: GR-bla HeLa, beta-lactamase reporter ratio, 18 h; activation: at 62.4 µM (top of the series)
Method in brief: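 Fluorescence intensity from LiveBLAzer B/G FRET substrate (2 h, room temperature) reports beta-lactamase expression driven by the glucocorticoid response element in GR-bla HeLa cells after 18 h compound exposure at 37 C.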

[17] = target: Glucocorticoid receptor (Homo sapiens) (UniProt P04150); test: qHTS assay to identify small molecule antagonists of the glucocorticoid receptor (GR) signaling pathway (AID 720692; active means well fitted inhibition curve with a large enough effect in the signal ratio in the repeat runs, not every such curve was filed as active; the % refers to the signal ratio; further: potency means the concentration at half of the fitted maximal effect)
Method in brief: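 HeLa GR-bla cells; cmpd + dex 5 nM final, 18 h 37 C; LiveBLAzer B/G FRET substrate 2 h RT; fluorescence intensity read. Antagonist mode, qHTS.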

[18] = qHTS assay to test for compound auto fluorescence at 460 nm (blue) in HepG2 cell free culture (AID 720685); further: on the % scale 0 is the no-effect control and ±100 the full control effect
Method in brief: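 Compound (23 nL) or DMSO pinned into cell-free MEM with 10% FBS; blue fluorescence read at 405/460 nm excitation/emission, expressed as auto-fluorescence equivalency to triamterene.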

[19] = qHTS assay for small molecule disruptors of the mitochondrial membrane potential (AID 720635); further: potency means the concentration at half of the fitted maximal effect
Method in brief: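 HepG2 cells exposed to compound 1 hr at 37C, then Mito-MPS dye 30 min. Ratio read of aggregate (540/590 nm) versus monomer (490/535 nm) fluorescence.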

Sequence of Glucocorticoid receptor (Homo sapiens) (P04150 whole entry, looked up): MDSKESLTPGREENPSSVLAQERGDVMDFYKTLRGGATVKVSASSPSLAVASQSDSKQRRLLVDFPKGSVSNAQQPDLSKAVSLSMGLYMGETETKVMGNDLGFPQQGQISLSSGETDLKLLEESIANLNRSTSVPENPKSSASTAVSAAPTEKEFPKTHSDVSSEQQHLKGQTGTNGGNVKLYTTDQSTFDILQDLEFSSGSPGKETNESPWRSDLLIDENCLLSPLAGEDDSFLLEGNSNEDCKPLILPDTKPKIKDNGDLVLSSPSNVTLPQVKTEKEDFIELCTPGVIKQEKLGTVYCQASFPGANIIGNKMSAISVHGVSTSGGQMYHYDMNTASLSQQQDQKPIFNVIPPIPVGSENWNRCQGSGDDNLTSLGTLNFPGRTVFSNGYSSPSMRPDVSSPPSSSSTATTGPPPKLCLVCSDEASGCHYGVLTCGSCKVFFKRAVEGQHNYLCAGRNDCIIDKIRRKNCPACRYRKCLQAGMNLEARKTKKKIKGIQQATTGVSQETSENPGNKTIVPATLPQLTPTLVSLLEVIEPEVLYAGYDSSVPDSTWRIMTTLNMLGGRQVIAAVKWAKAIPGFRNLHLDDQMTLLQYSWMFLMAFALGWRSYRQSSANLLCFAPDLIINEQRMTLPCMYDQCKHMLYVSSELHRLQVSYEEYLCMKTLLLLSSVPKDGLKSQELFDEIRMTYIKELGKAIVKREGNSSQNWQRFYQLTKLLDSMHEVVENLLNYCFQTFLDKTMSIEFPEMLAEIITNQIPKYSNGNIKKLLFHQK

Cc1onc(-c2ccccc2Cl)c1C(=O)N[C@@H]1C(=O)N2[C@@H]1SC(C)(C)[C@@H]2C(=O)O
inactive: Potency [1] | Potency [2] | Potency [3] | Potency [4] | fluorescence, relative to Rose Bengal [5] -0.424% [at 18.6 µM] | fluorescence, % of fluorescein control [6] -0.13% [at 18.6 µM] | fluorescence, % of triamterene [7] -0.0411% [at 18.6 µM] | fluorescence, % of fluorescent control [8] 0.844% [at 18.6 µM] | fluorescence, % of fluorescein [9] 0.0884% [at 18.6 µM] | fluorescence, % of fluorescent control [10] 0.0563% [at 18.6 µM] | activity change [11] 0.0013% [at 18.6 µM] | fluorescence, % of fluorescent control [12] 0.401% [at 18.6 µM] | fluorescence, % of Rose Bengal [13] -0.203% [at 18.6 µM] | fluorescence, % of fluorescein control [14] 0.101% [at 18.6 µM] | fluorescence, % of fluorescent control [15] 0.0164% [at 18.6 µM] | Potency [16]

O=C(Oc1ccccc1)c1ccccc1C(=O)Oc1ccccc1
inactive: Potency [1] | Potency [2] | Potency [3] | Potency [5] | Potency [6] | Potency [7] | Potency [8] | outcome [9] | Potency [10] | outcome [11] | Potency [12] | Potency [13] | Potency [14] | Potency [15] | Potency [16] | Potency [17]

CC(C)c1ccc2c(c1)CC[C@H]1[C@](C)(CN)CCC[C@]21C
inactive: Potency [1] | Potency [5] | Potency [6] | Potency [7] | Potency [8] | outcome [9] | Potency [10] | outcome [11] | Potency [12] | Potency [13] | Potency [18] | Potency [14] | Potency [15]
active: Potency [2] 27.3 µM | Potency [3] 38.6 µM

CCCCCCCCCCCCCC[P+](CCCC)(CCCC)CCCC (tested in a mixture with another compound)
inactive: Potency [1] | Potency [5] | Potency [6] | Potency [7] | Potency [8] | outcome [9] | Potency [10] | outcome [11] | Potency [12] | Potency [13] | Potency [18] | Potency [14] | Potency [15]
active: Potency [2] 27.5 µM | Potency [4] 61.5 µM | Potency [19] 0.69 µM

Oc1ccc2c(c1)-c1ccccc1C2
inactive: Potency [1] | Potency [2] | Potency [3] | Potency [5] | Potency [6] | Potency [7] | Potency [8] | outcome [9] | Potency [10] | outcome [11] | Potency [12] | Potency [13] | Potency [14]
active: Potency [19] 9.69 µM

COc1ccc(CN2CCN(C(c3ccc(F)cc3)c3ccc(F)cc3)CC2)c(OC)c1OC
active: Potency [2] 26.6 µM | Potency [3] 21.1 µM | Potency [16] 4.77 µM
inactive: Potency [1] | Potency [4] | Potency [5] | Potency [6] | Potency [7] | Potency [8] | outcome [9] | Potency [10] | Potency [12] | Potency [13] | Potency [18] | Potency [14] | Potency [15]

CCCCCCCCCCCCc1ccc(O)cc1
active: Potency [2] 24.3 µM | Potency [19] 2.73 µM
inactive: Potency [1] | Potency [4] | Potency [5] | Potency [6] | Potency [7] | Potency [8] | outcome [9] | Potency [10] | outcome [11] | Potency [12] | Potency [13] | Potency [18] | Potency [14] | Potency [15]

CCCCCCC[N+](CC)(CC)CCCCc1ccc(Cl)cc1
inactive: Potency [1] | Potency [2] | Potency [3] | Potency [4] | fluorescence, relative to Rose Bengal [5] -0.305% [at 18.6 µM] | fluorescence, % of fluorescein control [6] -0.0059% [at 18.6 µM] | fluorescence, % of triamterene [7] 0.0756% [at 18.6 µM] | fluorescence, % of fluorescent control [8] -0.312% [at 18.6 µM] | fluorescence, % of fluorescein [9] 0.0325% [at 18.6 µM] | fluorescence, % of fluorescent control [10] -0.0966% [at 18.6 µM] | activity change [11] -0.0177% [at 18.6 µM] | fluorescence, % of fluorescent control [12] -0.544% [at 18.6 µM] | fluorescence, % of Rose Bengal [13] -0.101% [at 18.6 µM] | fluorescence, % of fluorescein control [14] 0.172% [at 18.6 µM] | fluorescence, % of fluorescent control [15] -0.0972% [at 18.6 µM] | Potency [16]

C[C@H](CCC(=O)O)[C@H]1CC[C@H]2[C@@H]3CC[C@@H]4C[C@H](O)CC[C@]4(C)[C@H]3CC[C@]12C
active: Potency [2] 27.2 µM and 27.3 µM | Potency [19] 60.9 µM | Potency [17] 19.4 µM and 43.6 µM
inactive: Potency [1] | Potency [3] | Potency [5] | Potency [6] | Potency [7] | Potency [8] | outcome [9] | Potency [10] | outcome [11] | Potency [12] | Potency [13] | Potency [18] | Potency [15] | Potency [16]

Cc1ccc(O)c2ncccc12
inactive: Potency [1] | Potency [2] | Potency [3] | Potency [4] | Potency [5] | Potency [6] | Potency [7] | Potency [8] | outcome [9] | Potency [10] | outcome [11] | Potency [12] | Potency [13] | Potency [14] | Potency [15] | Potency [17]

CCc1oc2ccccc2c1C(=O)c1cc(Br)c(O)c(Br)c1
active: Potency [2] 26.6 µM | Potency [19] 5.96 µM | Potency [17] 15.1 µM
inactive: Potency [1] | Potency [3] | Potency [5] | Potency [6] | Potency [7] | Potency [8] | outcome [9] | Potency [10] | outcome [11] | Potency [12] | Potency [13] | Potency [18] | Potency [14] | Potency [15] | Potency [16]

Nc1c(Cl)cc(Cl)cc1Cl
inactive: Potency [1] | Potency [2] | Potency [3] | Potency [4] | Potency [5] | Potency [6] | Potency [7] | Potency [8] | outcome [9] | Potency [10] | outcome [11] | Potency [12] | Potency [13] | Potency [14] | Potency [15] | Potency [16] | Potency [17]

CCN(C(=O)N(CC)c1ccccc1)c1ccccc1
inactive: Potency [1] | Potency [2] | Potency [3] | Potency [5] | Potency [6] | Potency [7] | Potency [8] | outcome [9] | Potency [10] | outcome [11] | Potency [12] | Potency [13] | Potency [18] | Potency [14] | Potency [16] | Potency [17]
